Test results reported in the supplement of paper PMC9023506.
Where a name gives a salt, the structure may show the parent alone.

The compounds below were run on Danio rerio larvae (5 dpf) (assay: optomotor response to green moving lines, difference vs DMSO (percentage points (treated minus DMSO)); higher = more of the behaviour than the DMSO vehicle control). Details: 10 µM; exposure time: 3 h pre-incubation + 3 h imaging.
Experimental: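 5-dpf wild-type zebrafish larvae were imaged in 96-well plates. They were treated with 190 Tocris FDA-approved drugs at 10 µM (1 µl/ml DMSO) for 3 h before and 3 h during imaging at 28.5 °C, 48 larvae per drug. Automated image analysis gave % time moving and optomotor responses. Values are drug group mean minus DMSO vehicle mean (n=844), in percentage points, for 10 behaviours.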

Row | SMILES | optomotor response to green moving lines
1 | CCCc1nc(C(C)(C)O)c(C(=O)O)n1Cc1ccc(-c2ccccc2-c2nnn[nH]2)cc1 [Olmesartan] | -2.59
2 | CN1CCN(CCCN2c3ccccc3Sc3ccc(Cl)cc32)CC1 [Prochlorperazine dimaleate] | 3.92
3 | C[C@]12CC[C@@H]3c4ccc(O)cc4C[C@@H](CCCCCCCCC[S+]([O-])CCCC(F)(F)C(F)(F)F)[C@H]3[C@@H]1CC[C@@H]2O (stereo not given in full) | -7.68
4 | CC(c1cc2ccccc2s1)N(O)C(N)=O (stereo not given) [Zileuton] | -11.3
5 | CNC(=O)c1ccccc1Sc1ccc2c(/C=C/c3ccccn3)n[nH]c2c1 [Axitinib] | 2.99
6 | OCCN1C[C@H](O)[C@@H](O)[C@H](O)[C@H]1CO [Miglitol] | 2.58
7 | OC(CNCC(O)C1CCc2cc(F)ccc2O1)C1CCc2cc(F)ccc2O1 (stereo not given) [Nebivolol hydrochloride] | -4.67
8 | C#CCN[C@@H]1CCc2ccccc21 [Rasagiline mesylate] | -10.1
9 | CC1(C)O[C@@H]2[C@@H](CO[C@@]3(COS(N)(=O)=O)OC(C)(C)O[C@@H]23)O1 [Topiramate] | -1.84
10 | CCc1c2c(nc3ccc(OC(=O)N4CCC(N5CCCCC5)CC4)cc13)-c1cc3c(c(=O)n1C2)COC(=O)[C@]3(O)CC | -1.18
11 | CNC(=O)c1cc(Oc2ccc(NC(=O)Nc3ccc(Cl)c(C(F)(F)F)c3)cc2)ccn1 [Sorafenib] | -2.72
12 | COc1cc2ncnc(Nc3ccc(F)c(Cl)c3)c2cc1OCCCN1CCOCC1 [Iressa] | -10.8
13 | Cc1nc(Nc2ncc(C(=O)Nc3c(C)cccc3Cl)s2)cc(N2CCN(CCO)CC2)n1 [Dasatinib] | -4.87
14 | CCCCCCCN(CC)CCCC(O)c1ccc(NS(C)(=O)=O)cc1 (stereo not given) [Ibutilide hemifumarate] | 4.88
15 | N#C[C@@H]1C[C@@H]2C[C@@H]2N1C(=O)[C@@H](N)C12CC3CC(CC(O)(C3)C1)C2 [Saxagliptin hydrochloride] | -3.2
16 | CCOC(=O)c1ncn2c1CN(C)C(=O)c1cc(F)ccc1-2 [Flumazenil] | 15
17 | Nc1nc(Cl)nc2c1ncn2[C@@H]1O[C@H](CO)[C@@H](O)[C@@H]1F [Clofarabine] | 7.3
18 | O=C(NCC1CCCCN1)c1cc(OCC(F)(F)F)ccc1OCC(F)(F)F (stereo not given) [Flecainide acetate] | 18.1
19 | CCCCC1=NC2(CCCC2)C(=O)N1Cc1ccc(-c2ccccc2-c2nnn[nH]2)cc1 [Irbesartan] | -19
20 | C[C@H](Cc1cc2c(c(C(N)=O)c1)N(CCCO)CC2)NCCOc1ccccc1OCC(F)(F)F [Silodosin] | 1.5

Row | SMILES | optomotor response to green moving lines
21 | CCCCNc1cc(C(=O)O)cc(S(N)(=O)=O)c1Oc1ccccc1 [Bumetanide] | 5.17
22 | CCOc1ccccc1OCCN[C@H](C)Cc1ccc(OC)c(S(N)(=O)=O)c1 [Tamsulosin hydrochloride] | -11.6
23 | CC(C)OC(=O)C(C)(C)Oc1ccc(C(=O)c2ccc(Cl)cc2)cc1 [Fenofibrate] | 8.84
24 | COCCCOc1cc(C[C@@H](C[C@H](N)[C@@H](O)C[C@H](C(=O)NCC(C)(C)C(N)=O)C(C)C)C(C)C)ccc1OC [Aliskiren hemifumarate] | -4.53
25 | COc1cc(Nc2c(C#N)cnc3cc(OCCCN4CCN(C)CC4)c(OC)cc23)c(Cl)cc1Cl [Bosutinib] | 2.65
26 | COc1cc([C@@H]2c3cc4c(cc3[C@@H](O[C@@H]3O[C@@H]5CO[C@@H](C)O[C@H]5[C@H](O)[C@H]3O)[C@H]3COC(=O)[C@H]23)OCO4)cc(OC)c1O [Etoposide] | -0.812
27 | CCN(Cc1ccncc1)C(=O)C(CO)c1ccccc1 (stereo not given) [Tropicamide] | -4.16
28 | COc1ccc(C[C@@H](C)NC[C@H](O)c2ccc(O)c(NC=O)c2)cc1 [Arformoterol tartrate] | 0.317
29 | C=CC(=O)N1CCC[C@@H](n2nc(-c3ccc(Oc4ccccc4)cc3)c3c(N)ncnc32)C1 [Ibrutinib] | -2.12
30 | CCCc1nn(C)c2c(=O)[nH]c(-c3cc(S(=O)(=O)N4CCN(C)CC4)ccc3OCC)nc12 [Sildenafil citrate] | -1.55
31 | CCOC(=O)[C@H](CCc1ccccc1)N[C@@H](C)C(=O)N1[C@H](C(=O)O)C[C@@H]2CCC[C@@H]21 [Ramipril] | -0.542
32 | CC(C)(C(=O)c1cccnc1)c1cccnc1 [Metyrapone] | -5.18
33 | CC1CNc2c(cccc2S(=O)(=O)N[C@@H](CCCNC(=N)N)C(=O)N2CC[C@@H](C)C[C@@H]2C(=O)O)C1 (stereo not given in full) [Argatroban] | -1.18
34 | C[C@@H](O[C@H]1OCCN(Cc2n[nH]c(=O)[nH]2)[C@H]1c1ccc(F)cc1)c1cc(C(F)(F)F)cc(C(F)(F)F)c1 [Aprepitant] | 4.81
35 | Cc1cc(C2CCCCC2)n(O)c(=O)c1 [Ciclopirox] | -5.97
36 | COc1ccccc1OCC(O)CN1CCN(CC(=O)Nc2c(C)cccc2C)CC1 (stereo not given) [Ranolazine dihydrochloride] | -0.274
37 | CC(=O)Oc1ccccc1C(=O)O [Aspirin] | -12.5
38 | COCCc1ccc(OCC(O)CNC(C)C)cc1 (stereo not given) [Metoprolol tartrate] | 0.682
39 | COc1ccccc1Oc1c(NS(=O)(=O)c2ccc(C(C)(C)C)cc2)nc(-c2ncccn2)nc1OCCO [Bosentan] | -5.7
40 | Brc1c(NC2=NCCN2)ccc2nccnc12 | 10.3
